SARS PLP yeast – SARS-CoV PLP inhibition in yeast; 330,000 tested, 0.19% active; AID 485353; Potency, µM (titrated, usually from 32.9 µM), without a hit: top-dose activity, positive = growth rescue, most hits filed as activators; S. cerevisiae expressing SARS-CoV PLpro, growth rescue; calls by dose curve; also: potency is read from the fitted curve at half-maximal effect; 0% is about no effect; nearly all actives have a fitted effect of over 55% in size
Pf growth 96h – inhibits malaria parasite growth, 96 h. 320,000 tested, 6.9% active. Potency, µM (top dose mostly 28.7 µM), for inactives: top-dose activity change, negative = inhibition, most hits filed as inhibitors. P. falciparum luciferase reporter growth, 96 h; also: potency is read from the fitted curve at half-maximal effect; % is scaled to controls: 0 for no effect and ±100 for the full control effect
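Erythrocytes infected with luciferase-expressing P. falciparum were dispensed at 2% hematocrit and 0.05% parasitemia (final), then incubated with compounds 96 hours at 37 C in 5% CO2. Luminescence after detection reagent addition reported growth.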
AMA1 RON2 block – disrupts binding of P. falciparum AMA1 to RON2; AlphaScreen AMA1-biotinylated RON2 peptide binding; Potency, µM (top dose mostly 58.2 µM), for inactives: top-dose activity change, negative = inhibition, most hits filed as inhibitors; 360,000 tested, 0.2% active;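 also: potency is read from the fitted curve at half-maximal effect; 0% = vehicle wells and -100% = peptide control; nearly all actives have a fitted effect of over 45% in size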
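AMA1 (3D7) with his tag at 25 nM final met compounds first, then biotinylated RON2 peptide at 25 nM; detection used donor plus acceptor beads, 10 µg/mL apiece, read by AlphaScreen after 30 min at room temperature.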
Shiga inhibitor – Shiga toxin inhibition; Vero cells, Shiga toxin protein synthesis inhibition reporter; inhibition, % at 38.7 µM; 290,000 tested, 9.2% active; AID 2315; in the data active = inhibition mostly above about 28%, no sharp cut-off; inactive = mostly below about 43%; also: 0% is about no effect
Pf growth 48h – inhibits P. falciparum growth in the first generation, 48 h; 310,000 tested, 5.9% active; P. falciparum luciferase growth in erythrocytes, 48 h; Potency, µM (series often up to 28.7 µM), inactives show at the highest dose activity change, negative = inhibition, actives largely listed as inhibitors; also: potency is read from the fitted curve at half-maximal effect; % is scaled to controls: 0 for no effect and ±100 for the full control effect
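First compound was added to culture medium, then infected red cells at 0.1% parasitemia and 2% hematocrit (final). After incubation at 37 C under 5% CO2, luciferase detection reagent was dispensed and light output recorded.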
Cycloheximide cs – counter-screen for Shiga toxin inhibitors: cycloheximide protein synthesis inhibition; cell reporter, cycloheximide protein synthesis inhibition counterscreen; 300,000 tested, 12% active; max response, %; in the data active = max response mostly above about 13%, no sharp cut-off; inactive = mostly below about 14%; also: read at 38.3 µM for the half of the compounds with a filed dose; 0% is about no effect
* hit, by the source's call; i = inactive; ? = inconclusive; . = not tested or not shown; + = active, no number; ! = not active in a repeat. Only some compounds are listed: those with a hit (about 19% of all), similar ones and a draw of the others. Unless noted, calls follow the shape of the dose curve; as a rule, active = well fitted curve in the direction sought with a large enough effect; inconclusive = small, poorly fitted or top-dose-only effect, or another doubt; inactive = no such curve, though single readings can be large; an effect the other way counts as inactive or inconclusive.

SMILES | SARS PLP yeast | Pf growth 96h | AMA1 RON2 block | Shiga inhibitor | Pf growth 48h | Cycloheximide cs
C=CCN=C1N[C@@H](c2cccc(C(F)(F)F)c2)C(C(=O)OC)=C(C)N1CC | -4% | 3.3µM* | 6% | 13 | 10µM*! | -3
O=C1c2ccccc2C(=O)N1c1ccc(Cl)cc1 | 0% | 28% | . | -11 | . | 10
CCOC(=O)C1CCN(C(=O)CCC2CCCC2)CC1 | -5% | 31% | -3% | 22 | 45% | 3
COc1ccc(C(=O)NCc2cc3ccccc3n2C)cc1 | -5% | ? | -2% | . | 11% | 29*
CC1(C)ON=C(c2ccc(C(F)(F)F)cc2)NC1=O | . | . | 0% | . | . | .
CCOC(C(=O)OCCC[N+](C)(CC)CC)(c1ccccc1)c1ccccc1 | -10% | . | -3% | 21 | 2.1µM* | 6
COc1ccc(F)cc1C(=O)C1CCCN(Cc2cnc(C)s2)C1 (centres undefined) | -2% | ? | 2% | -11 | 2% | -1
COCCNc1c(-c2ccc(O)cc2)nc2ccc(Cl)cn12 | 3% | -14% | 0% | 36 | 4% | 13
CN1CCN(Cc2cc(=O)n3ccsc3n2)CC1 | 2% | ? | 19% | -21 | -5% | 1
CCc1ccc2[nH]cc(S(=O)(=O)c3ccc(C)c(C)c3)c(=O)c2c1 | 1% | 203% | -10% | -4 | 0% | -4
Cc1cc2c(cc3c(=O)n(CC(=O)NCCCN4CC(C)CC(C)C4)ncn32)s1 (centres undefined) | 1% | -28% | 0% | 3 | -26% | -3
Cc1nn(-c2ccccc2)c(N)c1N=Nc1cccnc1 | 1% | 120% | 19% | 61* | 82% | 41*
CCOC(=O)C(C)n1nc(/C=C/c2ccc(OC)cc2)ccc1=O (centres undefined) | -8% | 9.3µM* | 19% | 7 | ? | 8
Cc1cc2c(s1)c1cnn(Cc3cc(C(F)(F)F)cc(Cl)c3F)c(=O)c1n2C | . | . | . | 15 | . | 4
CC(OC(=O)Cc1c[nH]c2ccccc12)C(=O)Nc1ccccc1F (centres undefined) | 1% | 2% | -7% | . | 8% | .
CCOc1cc2c(cc1OCC)-n1cccc1C(c1cccc(F)c1F)NC2 (centres undefined) | 1% | ? | ? | -5 | ? | 13
Cc1c(C(=O)O)cccc1-c1ccc(C=O)o1 | -5% | -4% | 1% | 54* | 44% | 35*
COc1ccc(N=C2C(=Nc3ccc(OC)cc3)N(c3ccc(OC)cc3)C(=S)N2C(=O)c2ccc(OC)cc2)cc1 | 19% | 25% | 16% | 42* | ? | 14*
CC(C)(C)Nc1c(-c2ccc(O)cc2)nc2ccc(Cl)cn12 | 1% | 16% | -12% | -22 | 10µM* | -9
CCn1c(=O)c(C(=O)Nc2ccccc2C)c(O)c2ccccc21 | 23% | ? | 20% | + | 14% | 16
Cc1cc(C)cc(OCC(=O)NN2Cc3ccccc3C2=N)c1 | 9% | 6.6µM* | -5% | -11 | . | 4
C[C@@H](C(=O)Nc1ccc2ccccc2c1)[C@H]1C[C@]1(C)[C@H](NS(=O)(=O)c1ccccc1)c1ccccc1 | -15% | ? | -4% | 11 | 1µM* | -3
COc1ccccc1CNc1nc(=S)[nH]c2cc(OC)c(OC)cc12 | 1% | 1% | 80% | 48* | ? | 23*
Oc1ccc(C[C@H]2CNC(=S)N2CC2CCCN2C[C@H](Cc2ccc(O)cc2)N2C[C@H](Cc3ccc(O)cc3)N(CC3CCCCCC3)C2=S)cc1 (some centres undefined) | . | . | 25% | . | . | .
Nn1c(Cc2ccc(F)cc2)n[nH]c1=S | 1% | 14% | 33% | -15 | 5% | -1
SMILES | SARS PLP yeast | Pf growth 96h | AMA1 RON2 block | Shiga inhibitor | Pf growth 48h | Cycloheximide cs
O=C(CNc1cc(S(=O)(=O)N2CCCC2)ccc1OCC(F)(F)F)Nc1ccc(SC(F)F)cc1 | -2% | ? | -8% | 53 | ? | 21*
CC(NC(=O)CCCn1cc([N+](=O)[O-])cn1)c1ccccc1 (centres undefined) | -5% | -16% | 26% | -7 | -4% | -3
CCCCCOc1ccc(CN2CCOCC2)cc1Cl | -7% | . | -7% | 102* | 225% | 41*
C=CCN=C1N[C@@H](c2ccccc2)C(C(=O)OC)=C(C)N1CC | 2% | ? | 1% | -1 | 31% | -1
CCc1ccc(/C=N/NC(=O)c2cc(-c3cccc([N+](=O)[O-])c3)n[nH]2)cc1 | 0% | ? | 12% | -9 | -19% | -1
O=C(COC(=O)C1CCCCC1C(=O)N1CCc2ccccc21)NCc1ccco1 (centres undefined) | 0% | -33% | -10% | -12 | 12µM* | 2
CCOc1cc(S(=O)(=O)N2CCC(Cc3ccccc3)CC2)c(OCC)cc1-n1cnnn1 | -3% | ? | -1% | -14 | 13µM* | 3
CCOC(=O)C1(Cc2ccccc2C(F)(F)F)CCN(Cc2ccon2)CC1 | 0% | 1% | -11% | 6 | ? | -1
CC(C)CC(=O)OCc1cn(-c2ccccc2)nn1 | 3% | 47% | 4% | 53* | 62% | 23*
COCCCNC(=O)c1ccc(-n2nc(C(F)(F)F)cc2-c2cccs2)cc1 | -13% | . | 0% | -16 | 12µM* | 5
N#CC12CCCCC1CC1CCCCC1(C#N)N2N (centres undefined) | -1% | ? | -2% | 24 | 13µM* | 11
CC1(O)C(c2ccccc2)=Nc2ccccc21 (centres undefined) | . | . | -5% | . | . | .
Nc1ccc2oc3ccccc3c2c1 | 2% | 55% | 0% | 4 | 32% | 14
CCOc1ccc(S(=O)(=O)N2CCCC(C(=O)N3CCOCC3)C2)cc1C (centres undefined) | 1% | 26% | 13% | -6 | -7% | -1
Cc1cc(C(=O)COc2ccccc2Cl)c(C)n1-c1ccc2c(c1)OCO2 | -13% | 8.3µM* | -23% | 93* | ? | 53*
O=C(O)[C@H]1CCCC[C@H]1C(=O)Nc1ccc(S(=O)(=O)N2CCOCC2)cc1 | -1% | ? | 1% | -7 | 3% | -3
Cc1ccc(-c2nc(CS(=O)CC(=O)NCCN3CCCC3)c(C)o2)cc1 (centres undefined) | 14% | 28% | 0% | -16 | . | -6
Cc1ccc(-c2noc(CCCC(=O)NC3CCCCC3)n2)cc1 | 1% | 0% | 14% | 5 | 24% | 6
